Source: paper PMC5540273 (PLoS ONE, 2017)

Columns and labels:
Details in all cases: concentration: 1 μM, replicates: in singlicate; n = 1
QSK = tested on: QSK
RAF1 = tested on: RAF1
RET = tested on: RET
RIOK1 = tested on: RIOK1
RIOK2 = tested on: RIOK2
RIOK3 = tested on: RIOK3
RIPK1 = tested on: RIPK1
RIPK2 = tested on: RIPK2
RIPK4 = tested on: RIPK4
RIPK5 = tested on: RIPK5
ROCK1 = tested on: ROCK1
ROCK2 = tested on: ROCK2
ROS1 = tested on: ROS1
[1] = tested on: RPS6KA4(Kin.Dom.1-N-terminal)
[2] = tested on: RPS6KA4(Kin.Dom.2-C-terminal)
[3] = tested on: RPS6KA5(Kin.Dom.1-N-terminal)
[4] = tested on: RPS6KA5(Kin.Dom.2-C-terminal)
[5] = tested on: T1, RSK1(Kin.Dom.1-N-terminal)
T1 construct: gene RPS6KA1

[6] = tested on: T2, RSK1(Kin.Dom.2-C-terminal)
T2 construct: gene RPS6KA1

[7] = tested on: T3, RSK2(Kin.Dom.1-N-terminal)
T3 construct: gene RPS6KA3
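Note: KINOMEscan kinase panel screen.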

Row | Compound | %Inh (QSK) [%] | %Inh (RAF1) [%] | %Inh (RET) [%] | %Inh (RIOK1) [%] | %Inh (RIOK2) [%] | %Inh (RIOK3) [%] | %Inh (RIPK1) [%] | %Inh (RIPK2) [%] | %Inh (RIPK4) [%] | %Inh (RIPK5) [%] | %Inh (ROCK1) [%] | %Inh (ROCK2) [%] | %Inh (ROS1) [%] | %Inh [1] [%] | %Inh [2] [%] | %Inh [3] [%] | %Inh [4] [%] | %Inh [5] [%] | %Inh [6] [%] | %Inh [7] [%]
1 | Cn1ccc2ncnc(Oc3cccc(C(=O)Nc4ccccc4)c3)c21 | 0 | 5 | 14 | 38 | 0 | 23 | 0 | 15 | 18 | 0 | 0 | 16 | 4 | 0 | 18 | 19 | 0 | 0 | 9 | 0
2 | COc1ccc(CNC(=O)NC2CCN(c3ccnc(Nc4cc(OC)c(OC)c(OC)c4)n3)C2)cc1 (centres unmarked) [GSK1379748] | 0 | 0 | 0 | 35 | 0 | 32 | 17 | 16 | 28 | 48 | 20 | 31 | 29 | 0 | 0 | 0 | 21 | 0 | 1 | 3
3 | COc1cccc(-c2cc(-c3c[nH]nc3-c3ccccn3)ccn2)c1 [GW680338] | 17 | 25 | 21 | 1 | 3 | 91.4 | 19 | 27 | 0 | 5 | 0 | 0 | 0 | 18 | 0 | 0 | 7 | 0 | 9 | 0
4 | CS(=O)(=O)c1ccc(-c2nc3n(c2-c2ccncc2)CCC3)cc1 [SKF-105942] | 0 | 16 | 0 | 0 | 0 | 0 | 0 | 0 | 100 | 2 | 0 | 0 | 2 | 1 | 0 | 0 | 0 | 27 | 0 | 4
5 | Cl.O=C(Nc1cccc(-c2nn3ncccc3c2-c2ccnc(Nc3cccnc3)n2)c1)c1c(F)cccc1F [GSK312879] | 0 | 87 | 31 | 31 | 11 | 0 | 0 | 18 | 15 | 0 | 0 | 0 | 0 | 20 | 0 | 9 | 0 | 8 | 10 | 27
6 | COc1ccc(Nc2nccc(NCCNC(=O)Nc3ccccc3F)n2)cc1 [GSK1379901] | 3 | 20 | 17 | 40 | 0 | 39 | 33 | 22 | 11 | 6 | 30 | 44 | 24 | 14 | 0 | 14 | 27 | 16 | 0 | 1
7 | O=C(Nc1n[nH]c2nc(-c3nccs3)c(Br)cc12)C1CCCC1 [SB-742609] | 0 | 25 | 0 | 2 | 0 | 0 | 0 | 4 | 21 | 1 | 10 | 0 | 0 | 7 | 0 | 0 | 0 | 14 | 0 | 11
8 | Cc1cccc(-c2nc(Nc3cccc(C(N)=O)c3)c3ccccc3n2)n1 [GW876019] | 0 | 17 | 0 | 50 | 0 | 26 | 19 | 0 | 0 | 0 | 1 | 15 | 0 | 27 | 0 | 0 | 0 | 0 | 46 | 1
9 | COc1ccccc1-c1ccc2c(NC(=O)C3CC3)n[nH]c2n1 [SB-711239] | 16 | 38 | 11 | 20 | 9 | 0 | 10 | 33 | 0 | 0 | 23 | 6 | 10 | 9 | 0 | 13 | 12 | 11 | 0 | 0
10 | COc1cc(Nc2nccc(N3CCC(NC(=O)Nc4cc(C)ccc4C)C3)n2)cc(OC)c1OC (centres unmarked) [GSK1379762] | 0 | 19 | 25 | 60 | 6 | 34 | 4 | 8 | 18 | 0 | 12 | 2 | 42 | 8 | 0 | 22 | 2 | 2 | 0 | 0
